SNCA viab count – cell viability loss counter-screen; HEK-293-SNCA-luc viability, GF-AFC fluorescence, 24 h; Potency, µM (doses to about 57.1 µM), for inactives: at the highest dose activity change, negative = cytotoxicity, actives largely listed as cytotoxic; actives 0.12% (n = 150,000);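 further: potency means the concentration at half of the fitted maximal effect; 0% = DMSO-treated cells and -100% = medium-only wells without cells; nearly all actives have a fitted effect of over 30% in size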
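Cytotoxicity counterscreen: after 24 h compound treatment of genome-edited SNCA-luciferase HEK-293 cells, live-cell protease substrate GF-AFC read by fluorescence after 30 min; activity scaled between DMSO (0%) and medium-only (-100%), curves Hill-fitted.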
KDM5B inh – inhibitors of human KDM5B histone demethylase; Q9UGL1; KDM5B demethylase, FDH-coupled NADH fluorescence (FDH is formaldehyde dehydrogenase); Potency, µM (doses to about 57.7 µM), actives largely listed as inhibitors; actives 2.6% (n = 220,000); AID 1347165; further: potency means the concentration at half of the fitted maximal effect; 0% is about no effect; nearly all actives have a fitted effect of over 70% in size
Target sequence (Q9UGL1 whole entry, looked up): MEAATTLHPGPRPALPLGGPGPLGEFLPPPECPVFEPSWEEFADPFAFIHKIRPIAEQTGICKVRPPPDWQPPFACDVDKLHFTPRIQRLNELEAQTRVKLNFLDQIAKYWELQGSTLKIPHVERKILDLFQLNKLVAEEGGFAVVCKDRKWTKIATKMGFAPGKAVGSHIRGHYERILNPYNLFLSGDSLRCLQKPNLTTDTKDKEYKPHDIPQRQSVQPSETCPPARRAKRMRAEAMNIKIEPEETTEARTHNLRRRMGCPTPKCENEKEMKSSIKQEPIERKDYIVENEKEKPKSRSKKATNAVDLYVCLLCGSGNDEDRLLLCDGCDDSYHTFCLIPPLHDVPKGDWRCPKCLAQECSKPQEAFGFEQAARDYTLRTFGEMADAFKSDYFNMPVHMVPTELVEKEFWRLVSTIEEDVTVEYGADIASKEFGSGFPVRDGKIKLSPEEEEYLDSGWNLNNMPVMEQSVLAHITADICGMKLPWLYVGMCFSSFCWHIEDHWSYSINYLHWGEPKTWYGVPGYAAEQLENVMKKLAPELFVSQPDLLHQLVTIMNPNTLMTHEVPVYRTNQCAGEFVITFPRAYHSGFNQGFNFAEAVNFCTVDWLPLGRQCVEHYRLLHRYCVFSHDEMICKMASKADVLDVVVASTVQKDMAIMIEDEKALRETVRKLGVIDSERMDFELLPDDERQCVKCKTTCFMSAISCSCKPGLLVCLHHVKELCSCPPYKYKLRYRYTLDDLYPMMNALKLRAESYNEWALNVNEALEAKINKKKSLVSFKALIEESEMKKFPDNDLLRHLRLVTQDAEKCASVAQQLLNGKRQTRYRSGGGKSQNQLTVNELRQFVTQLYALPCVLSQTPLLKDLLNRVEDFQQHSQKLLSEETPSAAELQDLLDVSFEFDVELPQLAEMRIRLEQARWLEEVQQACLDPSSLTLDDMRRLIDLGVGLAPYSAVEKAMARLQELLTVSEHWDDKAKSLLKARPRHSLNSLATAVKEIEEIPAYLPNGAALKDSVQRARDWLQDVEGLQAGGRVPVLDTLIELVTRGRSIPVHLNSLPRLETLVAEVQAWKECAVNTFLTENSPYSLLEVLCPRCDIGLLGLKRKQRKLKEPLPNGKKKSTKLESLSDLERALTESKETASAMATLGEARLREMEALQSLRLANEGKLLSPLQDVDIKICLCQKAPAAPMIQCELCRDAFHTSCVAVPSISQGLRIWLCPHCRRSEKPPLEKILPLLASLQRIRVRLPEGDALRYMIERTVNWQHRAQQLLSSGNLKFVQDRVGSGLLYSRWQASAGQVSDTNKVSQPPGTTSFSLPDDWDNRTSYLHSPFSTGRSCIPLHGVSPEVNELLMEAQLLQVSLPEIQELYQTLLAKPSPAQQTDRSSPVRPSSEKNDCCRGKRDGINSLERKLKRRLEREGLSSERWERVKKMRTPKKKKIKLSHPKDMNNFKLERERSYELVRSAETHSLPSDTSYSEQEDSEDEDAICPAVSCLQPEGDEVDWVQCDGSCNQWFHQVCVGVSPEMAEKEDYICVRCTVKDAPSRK
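KDM5BΔAP (200 nM final) in 50 mM HEPES pH 7.5, 0.01% Tween-20 was preincubated 10 min at RT with compound over a concentration range. Substrate mix (H3K4me3 12.5 µM, α-KG 25 µM, Fe²⁺, ascorbate, NAD⁺, FDH) was added, and NADH fluorescence change over 30 min gave dose-response curves.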
SNCA expr inhib – reduces expression of the alpha-synuclein gene | HEK-293 SNCA-luciferase knock-in, luminescence, 24 h | Potency, µM (titrated, usually from 57.2 µM), for the others: at the top dose activity change, negative = inhibition, most hits filed as inhibitors | actives 0.17% (n = 140,000) | AID 1671194;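 further: potency means the concentration at half of the fitted maximal effect; plate controls were DMSO cells for no effect and cell-free wells for full effect; nearly all actives have a fitted effect of over 45% in size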
IP6K1 inhibitor – blocks human inositol hexakisphosphate kinase 1; IP6K1 kinase, ADP-Glo luminescence, 2 h; hits give low values; activity change, % (series mostly up to about 58 µM); Q92551; actives 0.81% (n = 140,000); AID 1645851; in the data active means activity change below about -25%; further: on the % scale 0 is the no-effect control and ±100 the full control effect
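ADP-Glo luminescence measures ADP made by human IP6K1 during a 2 h RT reaction with ATP/IP6 (mix at 1.3 mM/130 uM); top library doses 57.5 and 19.1 uM final.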
* hit, by the source's call; i = inactive; u = inconclusive; x = not tested or not shown; [ ] = another dose, or the depositor's remark. Sampled rows, rich in hits. Any-hit rate of the full collection: about 2.9%. Unless noted, the call rests on the fitted dose curve; in most records, active means well fitted curve in the direction sought with a large enough effect; inconclusive means small, poorly fitted or top-dose-only effect, or another doubt; inactive means no such curve, though single readings can be large; an effect the other way counts as inactive or inconclusive.

SMILES | SNCA viab count | KDM5B inh | SNCA expr inhib | IP6K1 inhibitor
COc1ccc(Cl)cc1-c1ccc2c(c1)C(=O)N1CCN(C(=O)c3ccccc3)C[C@@H]1C(=O)N2 | -11% | 22µM* | u | -4
COc1ccc(CNC(=O)C[C@@H]2c3nc(NC(=O)c4cccs4)sc3C[C@@H]3[C@](C)(CO)[C@H](O)CC[C@]32C)cc1 | -6% | 25µM* | -19% | -9
O=C(COC(=O)c1ccc2ccccc2n1)Nc1cc(F)ccc1F | x | i | x | x
CCCc1noc(-c2ccn3c(CNC(=O)c4cccnc4)nnc3c2)n1 | 3% | 28µM* | -13% | 6
CSCC(=O)Nc1nn(-c2ccc(F)cc2)c2cccc(N3CCOCC3)c12 | u | 25µM* | 69% | 35
C[C@]1(CO)[C@H]2Cc3sc(NC(=O)C4CCC4)nc3[C@@H](CC(=O)NC3CCCC3)[C@]2(C)CC[C@H]1O | -4% | i | 1% | 8
COc1ccccc1CCC(=O)NC1CCc2nnc(C)n2CC1 (centres undefined) | -11% | i | 29% | -3
CCN(CC)c1cc(CCC(=O)NCc2ccc(N3CCOCC3)cc2)ccn1 | -9% | u | 25% | -3
COc1ccc2c(c1)OCC(CNC(=O)c1cnn3ccccc13)C2 (centres undefined) | -3% | 25µM* | -3% | 10
O=C1NCCCc2[nH]c(-c3cc(-c4cccc(F)c4)no3)nc21 | 2% | u | 16% | 13
CCOc1ccc(-c2cc3c(=O)n(CCNC(=O)c4ccc(C)c(C)c4)ccn3n2)cc1 | 2% | 18µM* | 33% | -6
CN(C)C(=O)CNC(=O)c1cccc(-c2ccc(C(F)(F)F)cc2)c1 | 1%[12.5 µM] | x | u | -4
CCN(CC)c1cc(CCC(=O)N2CCN(c3cccc(OC)c3)CC2)ccn1 | -12% | u | u | -5
CCC(CC)NC(=O)CSc1nc2ncccc2c(=O)n1-c1ccccc1 | x | i | x | x
Cc1cc(C[C@@H]2COC[C@@H]2NC(=O)c2cc(C)oc2-c2ccccc2)on1 | 7% | 28µM* | -5% | 14
NC(=O)c1ccsc1NC(=O)CSc1ccc2ccccc2n1 | x | i | x | x
COc1ccccc1CNC(=O)CSc1nc(-c2cccs2)nc2ccccc12 | x | i | x | x
Cc1ccc(C)c(Nc2nc(-c3ccccc3)cs2)c1 | x | i | x | x
Cc1ccc(-c2cc3c(=O)n(CCNC(=O)c4cc(C5CC5)[nH]n4)ccn3n2)c(C)c1 | -11% | i | 38% | -4
O=C(NCCc1ccc(Cl)cc1)c1nc(-c2ccc(Cl)nc2)c2ccccn12 | u | 50µM* | 99% | 1
COc1ccc(-c2ccnc(-c3nnc(C)n3Cc3ccccc3)c2)cc1OC | -16%[87.6 µM] | 35µM* | 32%[87.6 µM] | -6
Cc1ccc2c(C(=O)NCc3ccc(C(F)(F)F)cc3)cc(NC(=O)C(C)C)cc2n1 | -4% | 16µM* | -27% | 9
O=C(Nc1cccc(-c2nnc3n2CCCC3)c1)c1cc(-c2ccccc2)n[nH]1 | 6% | u | 86% | 12
Cc1cc(C)c(CNC(=O)c2cc(-c3cnn(C)c3)cc3c2OCCN3C)c(=O)[nH]1 | -6%[87.6 µM] | 32µM* | 24%[87.6 µM] | -21
Cc1c(CN2C[C@@H](CO)[C@H](NC(=O)c3ccccc3)C2)cnn1C | -4% | i | u | -2
SMILES | SNCA viab count | KDM5B inh | SNCA expr inhib | IP6K1 inhibitor
COc1ccc(OC)c(NC(=O)Cn2c(-c3cccc(Cl)c3)nc(C)c(CCO)c2=O)c1 | -12% | i | -25% | -5
CS(=O)(=O)N[C@H]1C[C@H]2C(=O)Nc3ccc(-c4cccs4)cc3C(=O)N2C1 | -10%[87.6 µM] | 40µM* | 18%[87.6 µM] | -13
COc1nc2nc(CCc3ccccc3)n(C)c2cc1-c1ccnn1C | 4%[87.6 µM] | 40µM* | -17%[87.6 µM] | 9
COc1cc(C)cc(C(C(=O)O)N2CCN(c3cnccn3)CC2)c1OC (centres undefined) | 7% | 28µM* | -25% | 28
Cc1cn2nc(C(=O)NCc3ccc(C(C)C)cc3)cc2c(N2CCSCC2)n1 | -1% | 14µM* | 2% | 0
COc1ccccc1C(=O)N1CCCn2nc(C)c(-c3ccccc3N3CCCC3)c21 | -15%[87.6 µM] | 13µM* | -25%[87.6 µM] | 17
Cc1cc2cc(C(=O)N3CCN(c4ncccc4C#N)CC3)ccc2o1 | -28% | 28µM* | 16% | 10
Cc1cc(C)cc(C(=O)N2CC(C(=O)NCCc3ccncc3)C3(CCOCC3)C2)c1 (centres undefined) | u | i | 11% | 15
CCc1noc(-c2cccn3c(CNC(=O)c4ccccn4)nnc23)n1 | 15% | 25µM* | 12% | 14
COc1ccccc1CN1CCCn2nc(C)c(-c3ccccc3C(N)=O)c21 | u | 32µM* | 3.5µM* | 13
O=C(c1ccccc1F)N1CCC(c2n[nH]c(=O)n2-c2ccccc2)CC1 | -5% | i | -15% | 20
O=C(Cn1ccn2nc(-c3ccc(F)cc3)c(CO)c2c1=O)Nc1ccc(Cl)cc1F | 3% | 32µM* | -2% | 0
O=C(CC1C(=O)OCCN1Cc1ccccc1)Nc1ccc(F)c(F)c1 (centres undefined) | x | i | x | x
S=c1sc2c(s1)SC1c3ccccc3CC1S2 (centres undefined) | x | i | x | x
Cc1cn2nc(C(=O)NCc3ccccc3C)cc2c(N(C)Cc2ccccc2)n1 | 2% | 14µM* | u | 15
CC(C)c1cc(C=O)c(O)c(C=O)c1 | x | i | x | x
COCCNC(=O)c1ccc2c(c1)N(C)C(CC(=O)NC(C)C)CO2 (centres undefined) | 7% | 20µM* | 7% | 11
COc1ccccc1-n1cc(-c2nc(C3CCOC3)no2)cn1 (centres undefined) | -10% | 28µM* | 26% | 28
Cc1cccc(OCCc2noc(C3CCN(S(=O)(=O)C(C)C)C3)n2)c1 (centres undefined) | 3%[12.5 µM] | i | 35% | 17
COc1ccc(CN2CCC[C@H]2c2nc(-c3ccnc(N4CCOCC4)c3)no2)cc1 | 0%[87.6 µM] | 32µM* | -2%[87.6 µM] | 4
COc1ccc(C)cc1S(=O)(=O)Nc1ccc2c(c1)CCN2C(=O)c1cccnc1 | x | i | x | x
NC(=O)COc1ccc(C(=O)N[C@@H]2CN(C(=O)NC3CCCCC3)CCC[C@H]2O)cc1 | 3%[87.6 µM] | i | u | 4
CN1Cc2cccn2CC1CNC(=O)c1ccccc1 (centres undefined) | -8% | 28µM* | -4% | -4
COc1nccnc1NC1CCN(C(=O)c2cnn3cccnc23)CC1 | -2% | u | 11% | -2
O=C(Nc1ccc(F)cc1)c1cc2n(n1)CC(c1ccc(Br)cc1)OC2 (centres undefined) | 13% | u | -22% | 27
C#CCN(C)C[C@@H]1C=C(C)[C@H](Cc2nnc(-c3ccccc3F)o2)C[C@H]1C(C)C | -26%[87.6 µM] | 35µM* | -37%[87.6 µM] | 1
CS(=O)(=O)c1ccc(CN2CCC[C@H]2c2nc(-c3ccnc(N4CCC(C(N)=O)CC4)c3)no2)cc1 | 1% | 28µM* | -6% | -3
COC[C@@H]1CN(c2cnccn2)C[C@H]1C(=O)NCc1ccccn1 | -4% | u | -8% | 9
CN1CCOc2c(C(=O)NCCc3cnc[nH]3)cc(-c3cccnc3)cc21 | 2%[87.6 µM] | i | -8%[87.6 µM] | -13
CN1[C@@H](CCC(=O)N2CCN(c3ccccn3)CC2)CNC(=O)[C@@H]2[C@H]1CCN2Cc1ccc(CO)o1 | -12% | 32µM* | -10% | 5

Assay outcomes deposited in PubChem by National Center for Advancing Translational Sciences (NCATS).
